SUMO HTRF inh = blocks human SUMOylation mediated by UBC9. P63279. HTRF SUMOylation assay, SAE1/SAE2 + UBC9, in vitro. inhibition, % at 35 µM. 290,000 compounds, 0.36% hits. AID 2006; in the data active means inhibition above about 50%, passing the limit was not always enough
Target sequence (P63279 whole entry, looked up): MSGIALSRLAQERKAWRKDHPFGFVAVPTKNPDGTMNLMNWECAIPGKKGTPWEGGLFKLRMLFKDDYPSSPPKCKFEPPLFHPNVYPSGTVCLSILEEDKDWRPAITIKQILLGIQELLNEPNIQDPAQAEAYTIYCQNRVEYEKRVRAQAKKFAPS
H9c2 protect = myocardial damage modulation in H9c2 cells | 360,000 compounds, 0.63% hits | protection from H2O2 cell death, % at 20 µM | AID 588492 | H9c2 cardiomyocytes, H2O2 injury protection, ATPLite, 2 h;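 active means compounds giving at least 50% protection of heart cells from peroxide-induced death in the single-dose screen, raw or plate-pattern-corrected value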
NTR1 ag = agonists of human neurotensin receptor NTR1. NTR1-U2OS beta-arrestin-GFP spot imaging, agonist mode. P30989. activation, % at 20 µM. 330,000 compounds, 0.17% hits;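 active means activation at or above 40% of the spot to cytoplasm intensity ratio, with at least 20 cells analyzed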
ALR H2O2 inh = human ALR oxidase inhibition via reduced H2O2; P55789; purified ALR, DTT oxidation, H2O2 HRP-luminol luminescence; inhibition, % (no concentration beside the values); 290,000 compounds, 3.8% hits;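 active means mean replicate inhibition above about 79%, with every replicate also reaching it, limit read from the data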
Target sequence (P55789 whole entry, looked up): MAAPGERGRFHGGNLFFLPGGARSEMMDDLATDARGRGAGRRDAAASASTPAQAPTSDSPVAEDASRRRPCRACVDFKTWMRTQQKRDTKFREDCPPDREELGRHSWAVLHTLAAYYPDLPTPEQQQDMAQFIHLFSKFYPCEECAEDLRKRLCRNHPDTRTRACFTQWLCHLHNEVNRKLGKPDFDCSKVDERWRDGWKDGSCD
Each line names hits and unclear results; the compound was inactive in the other large screens. Most compounds without a hit are left out; they make up all but 3.9% or so of the library.

O=C(Cc1cccc2ccccc12)N1CC[C@@]2(O)CCCC[C@H]2C1	none
CCOC(=O)c1sc(N)c(C#N)c1CSc1nc2ccc(C)cc2[nH]1	ALR H2O2 inh 91
Nc1nnc(CCS(=O)(=O)c2ccc(Cl)cc2)s1	none
Nc1cc(N)cc(-c2nc3ccccc3[nH]2)c1	none
O=C(CSc1nc2scc(-c3ccco3)c2c(=O)n1-c1ccccc1)NCC1CCCO1 (configuration not stated)	ALR H2O2 inh 96
O=C1CC(N2CCc3ccccc32)C(=O)N1c1ccccc1 (configuration not stated)	ALR H2O2 inh 99
Nc1nc(SCC(=O)N2CCN(c3ccc(F)cc3)CC2)n[nH]1	ALR H2O2 inh 94.5 (no result: SUMO HTRF inh)
c1ccc(Nc2nc3ccccc3n3nnnc23)cc1	none
c1ccc2c(N3CCCCC3)nnc(N3CCCCC3)c2c1	none (no result: H9c2 protect, NTR1 ag, ALR H2O2 inh)
COc1ccc(C(=O)NC2CCCCC2)cc1OC1CCN(C(C)C)CC1	none
CCOC(=O)c1c2c3c(cccc3[nH]c1=O)C(=O)c1ccccc1-2	none
COc1ccc(-c2csc(C3=C(O)CN(CCCN4CCCC4=O)C3=N)n2)cc1OC	ALR H2O2 inh 96
COc1ccc(C)cc1NC(=O)c1cc2c(s1)CCC2	ALR H2O2 inh 94.2
Cc1cccc(NC(=O)CSCC(=O)Nc2sccc2C#N)c1	ALR H2O2 inh 98 (no result: SUMO HTRF inh)
COc1ccc(Br)cc1-c1nc(C)c(C(C)=O)n1O	none
COc1ccc(CCNC(=O)c2ccc(OCC(=O)N3CCOCC3)c(OC)c2)cc1OC	none
COc1ccc(-c2nc(CS(=O)(=O)CC(=O)NCc3cccc(F)c3)c(C)o2)cc1	ALR H2O2 inh 97
Cc1cccc(-c2nc(CS(=O)CC(=O)NC3CCCC(C)C3C)c(C)o2)c1 (configuration not stated)	ALR H2O2 inh 99.2
CC1CN(C(=O)c2ccc(COc3ccc(C(C)C)cc3)o2)CC(C)O1 (configuration not stated)	none
Cc1c([N+](=O)[O-])cnc(Sc2ccccc2)c1[N+](=O)[O-]	ALR H2O2 inh 99 (no result: SUMO HTRF inh)
CN(C)C(=O)CN1c2cccc3cccc(c23)S1(=O)=O	none
CCOC(=O)CSc1cc(C)c(C#N)c2nc3ccccc3n12	ALR H2O2 inh 98.7
O=C(NCc1ccc2c(c1)OCO2)c1cc(-c2ccccc2Cl)on1	none
CCC(C)(C)NC(=O)c1ccc2c(c1)N(CC(=O)OC)C(=O)C(C)(C)O2	none
CCOC(=O)c1sc(NC(=O)CSC(=S)N2CCOCC2)nc1C	none
O=C(CCl)Oc1ccc2occ(C(=O)c3cccs3)c2c1	ALR H2O2 inh 97
O=C(c1ccc2c(c1)N(Cc1ccccc1)CCS2)N1CCOCC1	ALR H2O2 inh 99.1
Cc1nc(NC(=O)CSc2nc(N)cc(N)n2)sc1C	ALR H2O2 inh 94
CCn1c(SCC(=O)c2ccccc2)nnc1-c1cccnc1	ALR H2O2 inh 91.0
COc1ccc(O)c(/C=N/NC(=O)c2c(C)nnn2-c2nonc2N)c1	H9c2 protect 55
COc1ccc(-c2nc3c(c(SCC(=O)Nc4cccc(O)c4)n2)Cc2c(CO)cnc(C)c2O3)cc1	H9c2 protect 65.9 (no result: SUMO HTRF inh)
Cc1nccc(-c2sc(-c3cccs3)nc2C)n1	ALR H2O2 inh 85.4
C=CCOC(=O)c1[nH]c2c(c1C)C(=O)CC(c1ccco1)C2 (configuration not stated)	none (no result: H9c2 protect)
Cc1ccc(Cc2c(C)nc3nc(SCC(=O)NCc4ccco4)nn3c2C)cc1	none
Cc1ccc(C=NNc2nc3c([nH]2)c(=O)n(C)c(=O)n3C)cc1	H9c2 protect 70 (no result: SUMO HTRF inh, NTR1 ag, ALR H2O2 inh)
COc1ccc(-c2nc(C#N)c(NC(C)C)o2)cc1	none
CC(C)(C)c1ccc(Oc2ccc(NC(=O)c3ccccc3C(=O)O)cn2)cc1	ALR H2O2 inh 93
COc1cccc(NC(=S)NNC(=O)c2ccccc2OC(F)F)c1	ALR H2O2 inh 78.7
Cc1ccc(CN2C(=O)CC(Nc3ccc(N4CCOCC4)cc3)C2=O)cc1 (configuration not stated)	ALR H2O2 inh 99
CCn1c(CN2CCCCCC2=O)nnc1SCc1cnc(-c2ccccc2)s1	ALR H2O2 inh 99
O=C(CSC1=NCCS1)N1N=C(c2cccs2)CC1c1ccc(F)cc1 (configuration not stated)	none (no result: SUMO HTRF inh, NTR1 ag, ALR H2O2 inh)
CCn1nc(C(=O)NNC(=O)c2cc(Cl)ccc2OC)c2ccccc2c1=O	H9c2 protect 66 (no result: SUMO HTRF inh)
COc1ccc(CCNCC(O)Cn2c3ccccc3c3ccccc32)cc1OC (configuration not stated)	none
O=C(c1ccccc1)c1ccccc1C(=O)c1ccccc1	none
CN(C(=O)CSc1ccc2c(c1)OCCO2)c1ccccc1	none (no result: SUMO HTRF inh)
Cc1ccc(N=C2NC(=O)/C(=C/C=C/c3ccco3)S2)cc1	none (no result: NTR1 ag)
CCc1c(C)sc(NC(=O)c2cc(C(C)C)on2)c1C#N	none
Oc1ccc(NC(=S)Nc2ccccc2)cc1	ALR H2O2 inh 98.8
Cc1ccc(-c2noc(C3CCCN(C(=O)C4CCCCC4)C3)n2)o1 (configuration not stated)	none
Cc1oc(-c2ccccc2Cl)nc1CS(=O)CC(=O)NCc1ccc2c(c1)OCO2 (configuration not stated)	ALR H2O2 inh 82
COc1ccc(S(=O)(=O)N2CCN=C2SCc2cccnc2)cc1	ALR H2O2 inh 98.7
Cc1cccc(N=Nc2cnc(N)s2)c1	ALR H2O2 inh 99
O=C(Cn1cnc2ccccc2c1=O)c1ccc(Br)cc1	none
O=C(CSc1nc2ccccc2[nH]1)Nc1ccc2c(c1)OCCO2	ALR H2O2 inh 99
O=C(NNC(=S)NC1CCCCC1)c1cccs1	ALR H2O2 inh inconclusive
COc1ccc(-n2c(=S)[nH]c3c(oc4ccccc43)c2=O)cc1	ALR H2O2 inh 92.6
COC(=O)c1nnn(-c2nonc2N)c1CN1CCc2ccccc21	ALR H2O2 inh 97.6
Cc1cc(C)c(-c2c(N)cc(Br)cc2Br)c(N)c1	none (no result: SUMO HTRF inh, NTR1 ag, ALR H2O2 inh)
O=C1CC(Nc2ccc(N3CCOCC3)cc2)C(=O)N1CCc1ccccc1 (configuration not stated)	none
CCOC(=O)C[C@H]1c2ccc(C(F)(F)F)cc2S(=O)(=O)N1C1CCCC1	none (no result: SUMO HTRF inh, ALR H2O2 inh)
Cc1c(C)c2ccc(OCC(=O)Nc3cccnc3)cc2oc1=O	none

High-throughput results: PubChem BioAssay, several laboratories
